PubChem BioAssay (Tox21)
Values joined by “and” are separate entries in the source; they are usually repeats but may differ in a detail not shown here. Equal values may be shown once. Records with an inconclusive call do not appear. Some structures have more than one record in an assay (separate samples or runs), and their calls can disagree. Active and inactive are the calls of the source. Unless noted, calls come from the whole dose curve; as a rule, active = well fitted curve in the direction sought with a large enough effect in the repeat runs; inconclusive = weak or mixed curves; inactive = no such curve, though single readings can be large; an effect the other way counts as inactive or inconclusive.

What was measured:
[1] = qHTS assay for small molecule agonists of the p53 signaling pathway (AID 651631; calls by dose curve; note: nearly all actives have a fitted effect of over 15% in size; note: potency is the fitted concentration of half-maximal effect)
Procedure, shortened: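 Quantitative high-throughput format: 4,000 p53RE-bla HCT-116 cells/well, 5 h pre-incubation, 16 h compound exposure at 37 °C, 2 h room-temperature substrate step, fluorescence intensity measured.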

[2] = qHTS assay for small molecule agonists of the p53 signaling pathway - cell viability (AID 651633; calls by dose curve; note: nearly all actives have a fitted effect of over 30% in size; note: potency is the fitted concentration of half-maximal effect)
Procedure, shortened: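 p53RE-bla cells were treated with compound for 16 hours at 37 C. Cytotoxicity was then measured as CellTiter-Glo luminescence after 30 min at room temperature.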

[3] = qHTS assay for small molecules that induce genotoxicity in human embryonic kidney cells expressing luciferase-tagged ATAD5 - cell viability (AID 651634; calls by dose curve; note: nearly all actives have a fitted effect of over 25% in size)
Procedure, shortened: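 15.5 hr compound or vehicle exposure of HEK293T cells expressing luciferase-tagged ATAD5 at 37C; live-cell protease activity is read by fluorescence after 30 min of CellTiter-Fluor.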

[4] = qHTS assay for small molecule disruptors of the mitochondrial membrane potential - cell viability (AID 720634; calls by dose curve; note: nearly all actives have a fitted effect of over 20% in size; note: potency is the fitted concentration of half-maximal effect)
Procedure, shortened: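 In this qHTS format, HepG2 cells plated overnight were pinned with compound, incubated 1 hr, and assayed for ATP luminescence with CellTiter-Glo after m-MPI dye addition.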

[5] = qHTS assay to test for compound auto fluorescence at 590 nm (red) in HepG2 cells (AID 720674)
Procedure, shortened: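 Fluorescence at 590 nm emission following 540 nm excitation was recorded from HepG2 wells one hour after compound transfer, with DMSO-only wells as vehicle and Rose Bengal sodium equivalency as the scale.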

[6] = qHTS assay to test for compound auto fluorescence at 535 nm (green) in HepG2 cells (AID 720675)
[7] = qHTS assay to test for compound auto fluorescence at 460 nm (blue) in HEK293 cells (AID 720678)
Procedure, shortened: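 Triamterene serves as the blue fluorophore standard. Compound signal at 405/460 nm is read in HEK293 wells (2,000 cells, 10% dialyzed FBS) after overnight treatment at 37C.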

[8] = qHTS assay to test for compound auto fluorescence at 590 nm (red) in HEK293 cells (AID 720679)
Procedure, shortened: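 We plated HEK293 cells in 10% dialyzed FBS medium, let them adhere for 4-5 hr, then added 23 nL compound. Overnight at 37C and 5% CO2 preceded fluorescence measurement at 540/590nm.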

[9] = qHTS assay to test for compound auto fluorescence at 535 nm (green) in HEK293 cells (AID 720680)
[10] = qHTS assay to test for compound auto fluorescence at 460 nm (blue) in HEK293 cell free culture (AID 720681)
Procedure, shortened: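 Compounds were added to cell-free DMEM with 10% FBS and fluorescence read directly. The blue channel used 405 nm excitation and 460 nm emission, with triamterene as the reference fluorophore.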

[11] = qHTS assay to test for compound auto fluorescence at 535 nm (green) in HEK293 cell free culture (AID 720682)
Procedure, shortened: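 Measurement is a direct plate read of green fluorescence (485 nm in, 535 nm out) after compound addition to serum-supplemented DMEM lacking cells, with fluorescein used to express intensities.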

[12] = qHTS assay to test for compound auto fluorescence at 590 nm (red) in HEK293 cell free culture (AID 720683)
Procedure, shortened: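 Cell-free wells of DMEM with 10% FBS received compound, and intrinsic fluorescence was read at excitation/emission 540/590 nm. Values expressed as equivalence to Rose Bengal sodium.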

[13] = qHTS assay to test for compound auto fluorescence at 590 nm (red) in HepG2 cell free culture (AID 720684)
Procedure, shortened: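 Rose Bengal sodium served as the reference for red signal. Test compounds were dispensed into serum-containing MEM (10% FBS) without cells, and plates were read at 540/590 nm.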

[14] = qHTS assay to test for compound auto fluorescence at 460 nm (blue) in HepG2 cell free culture (AID 720685)
Procedure, shortened: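 Cell-free plates of MEM plus 10% FBS received 23 nL compound or DMSO vehicle; blue-channel (405/460 nm) intensity scored against triamterene as reference fluorophore.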

[15] = qHTS assay to test for compound auto fluorescence at 535 nm (green) in HepG2 cell free culture (AID 720686)
[16] = qHTS assay to test for compound auto fluorescence at 460 nm (blue) in HepG2 cells (AID 720687)
Procedure, shortened: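 HepG2 cells in MEM with 10% FBS, attached overnight at 37 C, were exposed to compound or DMSO for 1 hr at 37 C, 5% CO2. Blue fluorescence was read at 405/460 nm, with triamterene as reference fluorophore.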

[17] = qHTS assay for small molecules that induce genotoxicity in human embryonic kidney cells expressing luciferase-tagged ATAD5 (AID 651632); note: nearly all actives have a fitted effect of over 15% in size
Procedure, shortened: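 Concentration-response screen for ATAD5 upregulation in HEK293T luciferase reporter cells; 16 hr treatment at 37C, then luminescence after 30 min with Amplite at room temperature.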

[18] = qHTS assay for small molecule disruptors of the mitochondrial membrane potential (AID 720635); note: potency is the fitted concentration of half-maximal effect
Procedure, shortened: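 HepG2 cells exposed to compound 1 hr at 37C, then Mito-MPS dye 30 min. Ratio read of aggregate (540/590 nm) versus monomer (490/535 nm) fluorescence.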

[19] = target: Glucocorticoid receptor (Homo sapiens) (UniProt P04150); assay: qHTS assay to identify small molecule agonists of the glucocorticoid receptor (GR) signaling pathway (AID 720691; active = well fitted activation curve with a large enough effect in the signal ratio in the repeat runs, not every such curve was filed as active; the % refers to the signal ratio; note: potency is the fitted concentration of half-maximal effect); conditions: GR-bla HeLa, beta-lactamase reporter ratio, 18 h; activation: at 62.4 µM (top of the series)
Glucocorticoid receptor (Homo sapiens), sequence (P04150 whole entry, looked up): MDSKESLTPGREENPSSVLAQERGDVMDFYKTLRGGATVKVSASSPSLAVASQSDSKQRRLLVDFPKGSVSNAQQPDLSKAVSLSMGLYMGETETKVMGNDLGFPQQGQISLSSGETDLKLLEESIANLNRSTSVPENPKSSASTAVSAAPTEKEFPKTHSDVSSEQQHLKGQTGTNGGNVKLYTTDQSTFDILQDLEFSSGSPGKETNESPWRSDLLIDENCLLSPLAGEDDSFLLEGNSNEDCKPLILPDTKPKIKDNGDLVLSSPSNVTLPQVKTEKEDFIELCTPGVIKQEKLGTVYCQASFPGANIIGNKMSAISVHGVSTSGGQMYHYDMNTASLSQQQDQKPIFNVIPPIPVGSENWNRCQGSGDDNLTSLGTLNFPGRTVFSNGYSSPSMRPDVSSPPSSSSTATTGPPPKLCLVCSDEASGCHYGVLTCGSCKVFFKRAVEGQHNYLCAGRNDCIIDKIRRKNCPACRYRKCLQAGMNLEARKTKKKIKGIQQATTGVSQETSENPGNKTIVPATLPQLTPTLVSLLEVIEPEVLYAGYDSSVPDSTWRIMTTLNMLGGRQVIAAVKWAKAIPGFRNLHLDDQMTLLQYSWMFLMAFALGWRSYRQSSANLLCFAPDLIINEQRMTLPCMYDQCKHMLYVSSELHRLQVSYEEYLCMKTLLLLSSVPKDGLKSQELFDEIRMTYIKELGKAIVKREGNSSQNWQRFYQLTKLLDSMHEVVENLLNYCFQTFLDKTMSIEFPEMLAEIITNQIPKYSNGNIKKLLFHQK
Procedure, shortened: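 Measures GR pathway activation through a GRE-beta-lactamase reporter stably integrated in HeLa cells, with 18 h compound treatment at 37 C and fluorescence detection using a FRET substrate.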

[20] = target: Glucocorticoid receptor (Homo sapiens) (UniProt P04150); assay: qHTS assay to identify small molecule antagonists of the glucocorticoid receptor (GR) signaling pathway (AID 720692; active = well fitted inhibition curve with a large enough effect in the signal ratio in the repeat runs, not every such curve was filed as active; the % refers to the signal ratio)
Procedure, shortened: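 Tox21 10K library screened in concentration-response for blockade of dexamethasone (5 nM final)-induced GRE-bla reporter activity in HeLa cells; 18 h treatment, fluorescence read.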
% is set by controls: 0 for no effect and ±100 for the full control effect.

COc1cc(-c2ccc(N=C=O)c(OC)c2)ccc1N=C=O
inactive: Potency [1] | Potency [2] | Potency [3] | Potency [4] | Potency [5] | Potency [6] | Potency [7] | Potency [8] | outcome [9] | Potency [10] | outcome [11] | Potency [12] | Potency [13] | Potency [14] | Potency [15] | Potency [16]

O=C1C=CC(=O)N1
active: Potency [1] 49.8 µM | Potency [4] 49.8 µM | Potency [18] 28 µM
inactive: Potency [17] | Potency [5] | Potency [6] | Potency [7] | Potency [8] | outcome [9] | Potency [10] | outcome [11] | Potency [12] | Potency [13] | Potency [14] | Potency [15] | Potency [16]

CC(=O)SC[C@@H](Cc1ccccc1)C(=O)NCC(=O)OCc1ccccc1
inactive: Potency [1] | Potency [2] | Potency [3] | Potency [4] | Potency [18] | fluorescence, relative to Rose Bengal [5] 0.374% [at 18.6 µM] | fluorescence, % of triamterene [7] -0.317% [at 18.6 µM] | fluorescence, % of fluorescent control [8] -1.15% [at 18.6 µM] | fluorescence, % of fluorescein [9] -0.0812% [at 18.6 µM] | fluorescence, % of fluorescent control [10] 0.0019% [at 18.6 µM] | activity change [11] -0.0233% [at 18.6 µM] | fluorescence, % of fluorescent control [12] 0.587% [at 18.6 µM] | fluorescence, % of Rose Bengal [13] -0.444% [at 18.6 µM] | fluorescence, % of fluorescent control [14] -0.074% [at 18.6 µM] | fluorescence, % of fluorescein control [15] -0.0189% [at 18.6 µM] | fluorescence, % of fluorescent control [16] 0.351% [at 18.6 µM] | Potency [19] | Potency [20]

CC(=O)N1CCN(c2ccc(OC[C@H]3CO[C@](Cn4ccnc4)(c4ccc(Cl)cc4Cl)O3)cc2)CC1
active: Potency [18] 4.86 µM
inactive: Potency [1] | Potency [17] | Potency [4] | Potency [5] | Potency [6] | Potency [7] | Potency [10] | outcome [11] | Potency [12] | Potency [13] | Potency [14] | Potency [15] | Potency [16] | Potency [19] | Potency [20]
inactive and 61.1 µM (active): Potency [2]

O=C1CCCc2c1cc1ccc3cccc4ccc2c1c34
inactive: Potency [2] | Potency [3] | Potency [5] | Potency [6] | Potency [7] | Potency [8] | outcome [9] | Potency [10] | outcome [11] | Potency [12] | Potency [13] | Potency [14] | Potency [15] | Potency [16]
active: Potency [1] 55.1 µM | Potency [18] 8.74 µM | Potency [19] 22.2 µM

Cc1cc2c(cc1C(F)(F)F)N(C(=O)Nc1ccc(Oc3cccnc3C)nc1)CC2
inactive: Potency [1] | Potency [17] | Potency [2] | Potency [5] | Potency [6] | Potency [7] | Potency [8] | outcome [9] | Potency [10] | outcome [11] | Potency [12] | Potency [13] | Potency [14] | Potency [15] | Potency [16] | Potency [19] | Potency [20]
active: Potency [18] 12.4 µM
